Screening data (PubChem BioAssay)
Most compounds without a hit are left out; they make up all but 3.2% or so of the library.
Casp7 inh = caspase-7 (human) inhibition, allosteric or competitive. recombinant caspase-7, Ac-DEVD-AFC fluorescence rate. Potency, µM (top dose mostly 57.5 µM), most hits filed as inhibitors. 75,000 compounds, 0.02% hits; active = well fitted inhibition curve with a large enough effect in the main read-out, with a control signal flat, not every such curve was filed as active; inconclusive = small, poorly fitted or top-dose-only effect, or a change in a side signal
Target sequence (P55210 24-198 limits assumed): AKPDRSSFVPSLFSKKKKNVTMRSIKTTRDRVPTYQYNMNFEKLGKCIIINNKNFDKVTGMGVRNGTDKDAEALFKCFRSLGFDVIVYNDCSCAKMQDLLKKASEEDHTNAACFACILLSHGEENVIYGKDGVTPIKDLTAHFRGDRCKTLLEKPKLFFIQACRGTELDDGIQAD
Target sequence (P55210 207-303 limits assumed): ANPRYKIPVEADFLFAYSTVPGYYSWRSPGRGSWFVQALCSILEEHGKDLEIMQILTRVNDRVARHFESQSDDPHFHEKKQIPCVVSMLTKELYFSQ
Tau fil binding = binders of human tau filaments; P10636; recombinant tau filaments, thioflavin S fluorescence, 15 h; filaments grown with octadecylsulfate alongside compound; Potency, µM (doses to about 57.1 µM); 71,000 compounds, 2% hits;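 note: actives lower thioflavin S fluorescence by blocking filaments or displacing dye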
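His-tagged recombinant human tau (exons 2, 3, 10; 1 uM final) fibrillized with 30 uM sodium octadecylsulfate, 15 h at 37 C, in pH 7.4 HEPES buffer with 10 uM thioflavine S and 5 mM DTT. Reduced ThS fluorescence (450/510 nm) marks activity.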
Casp1 inh = blocks human caspase-1 allosterically or competitively | Caspase-1 enzyme, Ac-WEHD-AFC fluorogenic rate | Potency, µM (series often up to 57.5 µM), hits mostly inhibitors | 75,000 compounds, 0.03% hits
Target sequence (P29466 120-297 limits assumed): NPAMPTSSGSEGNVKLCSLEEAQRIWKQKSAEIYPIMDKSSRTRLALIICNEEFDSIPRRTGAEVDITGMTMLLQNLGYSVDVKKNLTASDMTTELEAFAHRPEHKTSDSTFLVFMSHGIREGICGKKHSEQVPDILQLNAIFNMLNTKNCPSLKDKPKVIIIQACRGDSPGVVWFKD
Target sequence (P29466 317-404 limits assumed): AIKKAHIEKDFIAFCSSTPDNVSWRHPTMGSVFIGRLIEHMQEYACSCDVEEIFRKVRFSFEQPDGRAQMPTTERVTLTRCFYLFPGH
ALOX15 inhib = blocks human 15-lipoxygenase activity. P16050. purified 15hLO-1, xylenol orange hydroperoxide absorbance. Potency, µM (doses to about 57.1 µM), usual class: inhibitors. 74,000 compounds, 1.4% hits. AID 887; note: nearly all actives have a fitted effect of over 55% in size
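Purified human 15hLO-1 (40 nM final) in 25 mM Hepes pH 7.5, 0.01% Triton X-100 was preincubated with compound 15 min at room temperature, then reacted 6 min with 50 uM arachidonic acid; hydroperoxide detected by Fe-XO, 573/405 nm absorbance ratio.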
Pol III holo inh = DNA polymerase III holoenzyme inhibition. reconstituted DNA polymerase III holoenzyme replication, biochemical. Potency, µM (series often up to 57.1 µM). 71,000 compounds, 0.25% hits. AID 603
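Reconstituted *E. coli* holoenzyme (0.35 nM Pol III, 1 nM beta, 154 nM SSB, 2 nM primase) was preincubated with compound for 15 min at RT. Synthesis on 1.4 nM ssM13Gori ran 35 min, then was stopped with PicoGreen/EDTA and read as dsDNA fluorescence.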
Large screens that a line does not name were inactive; ! = not confirmed by another sample. Unless noted, calls come from the whole dose curve; as a rule, active = well fitted curve in the direction sought with a large enough effect; inconclusive = small, poorly fitted or top-dose-only effect, or another doubt; inactive = no such curve, though single readings can be large; an effect the other way counts as inactive or inconclusive.

Cc1ccc2nc(Nc3ccc4[nH]c(=O)[nH]c4c3)c(-n3nc(C)cc3C)nc2c1	Casp7 inh inconclusive, Tau fil binding 0.631µM, Casp1 inh inconclusive
N#CCCn1c(=O)c(-c2ccc(Cl)cc2)nc2cnc(N3CCNCC3)nc21	Casp7 inh inconclusive, Tau fil binding 4µM (no result: Casp1 inh)
CCN(CC)CCn1c(-c2ccccc2)nc2c(NCc3ccccc3)nc(C)nc21	none
CN(C)c1cc(-c2cccc(NS(C)(=O)=O)c2)ncn1	ALOX15 inhib inconclusive
c1ccc2c(N3CCNCC3)nc(-c3ccc4c(c3)OCO4)nc2c1	ALOX15 inhib inconclusive
CCOC(=O)/C(C#N)=C1/C=Cc2ccccc2N1CC	Tau fil binding 15.8µM
O=C(CSc1nc2ccccc2c(=O)[nH]1)N1CCOCC1	none
Cc1nn(-c2ccccc2)c2[nH]c(=O)c(CNc3ccc(N4CCOCC4)cc3)cc12	Tau fil binding 20µM, ALOX15 inhib 12.6µM
Cc1ccc(/C=c2\sc3nc(-c4cccs4)nn3c2=O)o1	ALOX15 inhib 13µM
c1ccc2c(c1)CCN(c1nc3cc4c(cc3s1)OCO4)C2	ALOX15 inhib 10µM
CCCn1cnc2c(c1=O)c1nc3ccccc3nc1n2Cc1ccccc1OC	none
O=C(Nc1ccc2ncccc2c1)Nc1ccc2ncccc2c1	none
N#CCCn1c(=O)c(-c2ccc(Cl)cc2)nc2cnc(N3CCOCC3)nc21	Casp7 inh inconclusive (no result: Casp1 inh)
N#CC1=C(N)Oc2n[nH]c(-c3cccs3)c2C1c1ccco1 (stereo unspecified)	none
Fc1ccc(-c2nc3nc4ccccc4nc3n2Cc2ccco2)cc1	Tau fil binding 16µM
COc1ccc(-c2ccc3c(n2)CCCN3C[C@H](O)CN2CCCc3nc(C)c(C)cc32)cc1	none (no result: Tau fil binding, Pol III holo inh)
Oc1c(Cl)cc(Cl)c2c1NCCC2	Tau fil binding inconclusive, ALOX15 inhib 1.58µM
NCCC[C@@H](CC(=O)N[C@@H]1CCCC[C@H]1C(=O)N[C@H](CC(=O)N[C@@H](CCC(=O)O)CC(=O)O)Cc1c[nH]c2ccccc12)NC(=O)C[C@H](Cc1ccccc1)NC(=O)[C@@H]1CNCC[C@H]1N	none (no result: Casp7 inh, Casp1 inh, ALOX15 inhib)
O=C(c1ccc2c(c1)OCO2)[C@@H]1[C@@H]2C(=O)N(C3CCCCC3)C(=O)[C@@H]2C2c3ccccc3C=CN21 (stereo partly specified)	Tau fil binding inconclusive, Casp1 inh inconclusive, ALOX15 inhib 15.8µM
COc1ccc(C2C(C(C)=O)=C(C)N=c3s/c(=C\c4ccco4)c(=O)n32)c(OC)c1 (stereo unspecified)	ALOX15 inhib inconclusive
COc1cccc(C2=CC(c3ccc(C)cc3)n3ncnc3N2)c1 (stereo unspecified)	Casp7 inh inconclusive (no result: Casp1 inh)
CCOCCCn1c(=N)c(C(N)=S)cc2c(=O)n3cccc(C)c3nc21	Casp7 inh inconclusive, ALOX15 inhib inconclusive, Pol III holo inh 25.1µM (no result: Casp1 inh)
O=C(O)c1ccccc1NS(=O)(=O)c1cccc2ccccc12	none (no result: Tau fil binding, Pol III holo inh)
CCOCCCNC(=O)c1cc2c(=O)n3cccc(C)c3nc2n1C	none
CN(C)c1ccc(-c2ccc3ncnc(-n4ccnc4)c3c2)cc1	Tau fil binding 3.2µM
CC(=O)N(OCc1ccccc1)[C@@H]1c2cc(C#N)ccc2OC(C)(C)[C@H]1O	ALOX15 inhib inconclusive (no result: Tau fil binding, Pol III holo inh)
CN1CCN(Cc2nc3cccc4c3c([n+]2[O-])-c2ccccc2-4)CC1	none
Fc1cccc(-n2c(-c3ccco3)nc3nc4ccccc4nc32)c1	ALOX15 inhib inconclusive
CCn1c(=N)c(C(=O)NCc2cccnc2)cc2c(=O)n3cccc(C)c3nc21	Casp7 inh inconclusive (no result: Casp1 inh)
Clc1ccc(-c2nnc3sc(-c4ccccn4)nn23)cc1	none
CCC(c1nnnn1Cc1ccco1)N(CCc1ccccc1)Cc1cc2cc(C)ccc2[nH]c1=O (stereo unspecified)	Casp7 inh inconclusive, Casp1 inh inconclusive, ALOX15 inhib 16µM
c1ccc(-c2nc3cnccn3c2Nc2ccc3c(c2)OCCO3)cc1	none
Cc1ccc(O)c(N=CC2=C(O)c3ccccc3C2=O)c1	Tau fil binding 7.9µM, ALOX15 inhib inconclusive
c1ccc(-c2nn3c(-c4ccncc4)nnc3s2)nc1	Tau fil binding 12.6µM, ALOX15 inhib inconclusive
Cc1cc(C)c2nc(-c3ccccn3)cc(C(=O)Nc3cc(C)on3)c2c1	none
CCOC(=O)OCC1C=C[C@H](c2cc(-c3ccccc3)ccc2O)C(c2ccc(C(C)=O)cc2)O1 (stereo partly specified)	none (no result: Tau fil binding, Pol III holo inh)
COC(=O)C/C=C\[C@H](C)[C@@H](OC)c1ccccc1Br	none (no result: Tau fil binding, Pol III holo inh)
Cc1ccc2[nH]c(=O)c(C(c3nnnn3CC3CCCO3)N3CCCc4ccccc43)cc2c1 (stereo unspecified)	ALOX15 inhib 1.3µM
Cc1ccc2c(c1)C1C=CCC1C(C(=O)O)N2 (stereo unspecified)	Tau fil binding inconclusive, Casp1 inh inconclusive, ALOX15 inhib inconclusive, Pol III holo inh inconclusive
O=c1c(-c2ccc(F)cc2)nc2cnc(N3CCNCC3)nc2n1Cc1ccc(F)cc1	Casp7 inh inconclusive, Tau fil binding inconclusive (no result: Casp1 inh)
CCC(C)n1cnc2c(c1=O)c1nc3ccccc3nc1n2Cc1ccccc1OC (stereo unspecified)	Tau fil binding 3.98µM
CCOC(=O)C1CCN(c2c(NCc3ccc(C(=O)O)cc3)c(=O)c2=O)CC1	none
C[C@@H](NC(=O)/C(C#N)=C/c1ccc(O)c(O)c1)c1ccccc1	ALOX15 inhib inconclusive
CO[C@@H]1COC(=O)[C@H]2CCCN2C(=O)[C@@H](C)COC(=O)CCC[C@H]1C	none (no result: Tau fil binding, Pol III holo inh)
FC(F)(F)c1cnc(Nc2ccc(N3CCOCC3)cc2)c(Cl)c1	Tau fil binding 31.6µM
C/C(=N\NC(=O)c1ccncc1)c1ccc2ccccc2c1O	none
Cc1ccc(-c2[nH]nc3c2C(c2ccoc2)C(C#N)=C(N)O3)cc1C (stereo unspecified)	ALOX15 inhib 25.1µM
Oc1c(CN2CCCCC2)cc(COCc2ccccc2)c2cccnc12	none
CN1CCN(c2ncc3nc(-c4ccc(Cl)cc4)c(=O)n(CCC#N)c3n2)CC1	Casp7 inh inconclusive, Tau fil binding 3.2µM (no result: Casp1 inh)
c1ccc(-c2nc(NCCCN3CCOCC3)c3ccccc3n2)cc1	Tau fil binding 5.01µM, ALOX15 inhib inconclusive
CCC(c1nnnn1CC1CCCO1)N(CCN1CCOCC1)Cc1cc2cc(C)ccc2[nH]c1=O (stereo unspecified)	Casp1 inh inconclusive, ALOX15 inhib 3.2µM
COC(=O)CSc1nc2c(c(-c3ccc(C)o3)c1C#N)CCCC2	none
CC(C)c1cccc2nc3c(c([Si](C)(C)C)c12)Cn1c-3cccc1=O	Casp7 inh inconclusive, Tau fil binding 31.6µM (no result: Casp1 inh, ALOX15 inhib)
COc1cc(C2C(C(=O)OC(C)C)=C(C)Nc3[nH]c(=O)[nH]c(=O)c32)ccc1O (stereo unspecified)	none
Oc1ccccc1-c1cc(C(F)(F)C(F)F)nc(-c2ccccc2)n1	none
CCOC(=O)c1sc(NC(=O)CSc2nnc(Cc3ccccc3)o2)c(C#N)c1C	Tau fil binding 20µM, ALOX15 inhib inconclusive
